COUP-TFII inh – blocks human COUP-TFII nuclear receptor; P24468; HEK293T NGFI-A luciferase reporter, luminescence; inhibition, % at 8.6 µM; 370,000 compounds, 0.7% hits;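 active = inhibition above a per-plate cutoff, mean inhibition of test wells between control levels plus 3 SD, cut at about 38% in these data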;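 also: cells cotransfected with COUP-TFII expression vector driving the NGFI-A reporter; 0% = median of COUP-TF2 test wells and 100% = reporter-only cells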
NCOA1 inh – inhibitors of human steroid receptor coactivator 1 (SRC1); Q15788; HEK293 GAL4-SRC1 luciferase reporter, luminescence; inhibition, % at 3.6 µM; 360,000 compounds, 0.12% hits; AID 588354;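 active = inhibition above the campaign mean plus 3 SD, with each screening campaign given its own cutoff, cut at about 60% in these data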;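 also: 0% = DMSO treated cells and 100% = gossypol at 36 µM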
SRC3 inh – inhibitors of human steroid receptor coactivator 3 (SRC3); Q9Y6Q9; HEK293 GAL4-SRC3 luciferase reporter, luminescence; inhibition, % at 3.6 µM; 360,000 compounds, 0.17% hits; AID 588352;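 active = inhibition above a per-campaign cutoff, the mean of all compounds plus 3 SD, cut at about 60% in these data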;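 also: 0% = DMSO-treated cells and 100% = gossypol-treated cells at 36 µM; higher means less SRC3-driven luciferase light from the GAL4 reporter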
SRC2 inh – human SRC2 (NCOA2) inhibition | HEK293 GAL4-SRC2 luciferase reporter, luminescence | 370,000 compounds, 0.17% hits | inhibition, % at 9 µM | Q15596;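 active = inhibition above the mean inhibition of all tested compounds plus 3 SD, set per campaign, cut at about 52% in these data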;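 also: 0% = DMSO treated cells and 100% = cells given Gossypol at 36 µM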
LRH-1 inv ag – suppresses constitutive activity of human LRH-1; inhibition, % at 3.6 µM; AID 602396; 360,000 compounds, 0.13% hits; O00482; HEK293T StAR-luciferase reporter, LRH-1 transfected, 24 h;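 active = inhibition above the mean inhibition of all tested compounds plus 3 SD, cut at about 73% in these data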;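 also: 0% = DMSO wells and 100% = reporter-only cells lacking LRH-1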
Target sequence (O00482 whole entry, looked up): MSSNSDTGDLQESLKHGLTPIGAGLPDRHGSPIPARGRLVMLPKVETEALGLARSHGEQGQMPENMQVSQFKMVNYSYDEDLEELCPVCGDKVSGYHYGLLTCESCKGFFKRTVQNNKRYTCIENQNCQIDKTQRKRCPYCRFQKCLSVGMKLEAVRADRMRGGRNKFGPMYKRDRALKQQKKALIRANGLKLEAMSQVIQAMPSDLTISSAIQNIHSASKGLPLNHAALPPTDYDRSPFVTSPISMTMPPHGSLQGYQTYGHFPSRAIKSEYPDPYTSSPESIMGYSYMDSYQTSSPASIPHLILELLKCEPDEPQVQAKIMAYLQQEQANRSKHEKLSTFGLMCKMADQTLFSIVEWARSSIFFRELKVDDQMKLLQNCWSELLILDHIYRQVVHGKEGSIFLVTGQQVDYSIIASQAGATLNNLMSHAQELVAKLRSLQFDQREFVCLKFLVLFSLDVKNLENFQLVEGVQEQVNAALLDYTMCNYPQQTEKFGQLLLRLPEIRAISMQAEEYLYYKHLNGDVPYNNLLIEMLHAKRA
GalR3 antag – antagonists of human GalR3 | HEK293 GalR3-CNG cAMP membrane potential fluorescence; galR3 body fused to GalR1 C-terminus | 360,000 compounds, 0.44% hits | O60755 | AID 651719 | inhibition, % at 3 µM;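 active = inhibition above the screen-wide average plus 3 SD, cut at about 13% in these data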;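 also: forskolin and galanin both at EC90 stimulate the cells; cAMP rise reported by CNG channel membrane potential dye signal; 0% = forskolin plus galanin with DMSO and 100% = forskolin alone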
VP16 Luc counter – counter-screen for COUP-TFII antagonists: inhibitors of VP16 | 2,500 compounds, 25% hits | shares compounds with COUP-TFII inh | inhibition, % at 8.5 µM | HEK293 Gal4-VP16 luciferase reporter, luminescence; in the data active = inhibition above about 13%
NR2F2 inh conf – COUP-TFII (NR2F2) inhibition, confirmation assay; shares compounds with COUP-TFII inh; AID 687008; HEK293 NGFI-A luciferase reporter, luminescence; inhibition, % at 8.5 µM; 2,500 compounds, 45% hits;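 active = mean inhibition over three repeats above a set limit taken from the earlier primary screen, cut at about 38% in these data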;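 also: 100% = cells given the luciferase reporter alone without the COUP-TF2 vector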
Numbers without * were called inactive; i = inactive; / = no result shown; ! = not active in a repeat. This is a sample that favours compounds with a hit; in the whole collection about 1.1% have one here.

SMILES | COUP-TFII inh | NCOA1 inh | SRC3 inh | SRC2 inh | LRH-1 inv ag | GalR3 antag | VP16 Luc counter | NR2F2 inh conf
COc1cc(C(=O)Oc2cccc(Nc3ncnc4ccccc34)c2)cc(OC)c1OC | 61* | 2 | 21 | -1 | 22 | -6 | -4 | 49*
O=C(c1ccccc1)N1CCC(c2nc(-c3ccc(S(=O)(=O)NCC4CCCO4)cc3)no2)CC1 (stereo not drawn) | 18 | 9 | 10 | 13 | 12 | -2 | / | /
O=C(NCCCc1ccccc1)C1CCN(c2nc(-c3ccc(Br)cc3)cs2)CC1 | 37* | / | / | / | / | / | -1 | 1
CCOC(=O)C1=C(C)NC2=C(C(=O)CCC2)C1c1cc(OC)ccc1OC (stereo not drawn) | -11 | 1 | 16 | -22 | -4 | -1 | / | /
COc1cccc(N2CCN(C(=O)c3c(C)nn(-c4ccccc4)c3C)CC2)c1 | -3 | 6 | 6 | -19 | -14 | -3 | / | /
CCCCCCCCCCCCCCCC[n+]1ccccc1 | 51*! | 9 | 36 | 9 | 48 | -1 | 1 | 26
O=C(OCCC12CC3CC(CC(C3)C1)C2)c1ccc(NCc2cc(O)ccc2O)cc1 | 90* | 56 | 74* | 94* | 52 | -2 | 78* | 101*
COc1ccc(Cl)cc1NC(=O)CN(C)C(=O)C1CC(=O)N(Cc2ccc(C)cc2)C1 (stereo not drawn) | -2 | 2 | 1 | -2 | 11 | -2 | / | /
Cn1cc(S(=O)(=O)NC[C@H]2O[C@@H](n3ccc(=O)[nH]c3=O)[C@H](O)[C@@H]2O)cn1 | -9 | -4 | 11 | -18 | 4 | -5 | / | /
Cc1ccc(COn2nnc3ccc(S(=O)(=O)N4CCOCC4)cc32)cc1 | -20 | 6 | 2 | 3 | 9 | 2 | / | /
Cc1ccc(Nc2nc(-c3ccc(S(=O)(=O)N4CCOCC4)cc3)cs2)cc1 | 38* | 11 | 9 | 9 | 21 | -2 | 0 | 18
COc1ccc(C(=O)CC(=O)c2ccc(C(C)(C)C)cc2)cc1 | 18 | -8 | -13 | -13 | -18 | / | / | /
CC1=CC(=O)C(C(C)C)=C/C1=N/OC(=O)c1cccc([N+](=O)[O-])c1 | 17 | 1 | 17 | 27 | 26 | -11 | / | /
Cc1ccc(NC(=O)COC(=O)c2ccc([N+](=O)[O-])s2)c(C)c1 | 10 | -13 | 1 | -18 | 19 | -2 | / | /
COc1ccccc1NC(=O)c1cccc(S(=O)(=O)N2CCN(c3ccccc3)CC2)c1 | 42* | 5 | -43 | 16 | 5 | 2 | -5 | 6
CC[n+]1c(/C=C/c2c[nH]c3ccccc23)ccc2cc(C)ccc21 | 38* | / | / | -10 | / | -10 | 4 | 52*
COC(=O)c1ccc(COc2cccc3c2CCN(Cc2cccc(C)c2)C3=O)o1 | 38* | -2 | 8 | -1 | -9 | -7 | -4 | -1
On1ccccc1=S | 66* | i | 47 | 16 | 72 | -1 | 87* | 46*
O=C(Nc1ccccc1)OC[C@@H]1C=CS(=O)(=O)N1Cc1ccc(Br)cc1 | -2 | 4 | 4 | 20 | 1 | -7 | / | /
O=C(C1CC1)N1CCC(c2nc(-c3ccc(S(=O)(=O)NCC4CCCO4)cc3)no2)CC1 (stereo not drawn) | 45* | -3 | 32 | 30 | 16 | -6 | -4 | 20
C/C(CCC12CC3CC(CC(C3)C1)C2)=N\NC(N)=S | 14 | 5 | 3 | 0 | 26 | -5 | / | /
CCOC(=O)C1(Cc2ccccc2)CCN(Cc2ccnc3ccccc23)CC1 | 47* | / | / | 35 | / | / | 4 | 39*
CC(Oc1ccc(Cl)cc1Cl)c1nc(-c2ccc(NC(=O)c3ccncc3)cc2)no1 (stereo not drawn) | 80* | 15 | 22 | -12 | 31 | -7 | 0 | 32
COc1ccc(/C=C2\SC(=O)N(CCCC(=O)Nc3ccc(C(=O)O)cc3)C2=O)cc1 | 98* | 73* | 73* | 91* | 74* | -5 | 83* | 96*
Cc1ccc(/C(N)=N/OC(=O)CCC2CCCCC2)cc1 | -9 | -11 | 12 | -6 | -7 | -3 | / | /
SMILES | COUP-TFII inh | NCOA1 inh | SRC3 inh | SRC2 inh | LRH-1 inv ag | GalR3 antag | VP16 Luc counter | NR2F2 inh conf
CCn1c(SCC(=O)N2CCN(c3ccccc3)CC2)nnc1-c1c[nH]c2ccccc12 | 46* | 16 | 12 | 20 | 7 | / | 8 | 37
CCc1ccc(/C=C2\SC(=S)N(CCCC(=O)Nc3ccccc3C(=O)O)C2=O)cc1 | -6 | 0 | 1 | 22 | 8 | -8 | / | /
COCCn1c(C)cc(C(=O)COC(=O)c2cccc(O)c2)c1C | 72* | 54 | 60 | 52 | -19 | -2 | 64* | 87*
O=C(COc1ccc2ccccc2c1Br)Nc1cccnc1 | -7 | -43 | -87 | -38 | -106 | -6 | / | /
O=C(c1ccc(S(=O)(=O)c2cccc(Cl)c2)c([N+](=O)[O-])c1)N1CCN(c2ccccn2)CC1 | 45* | -1 | 19 | 28 | 2 | 0 | 21* | 9
COc1ccc2cc3c(N)nn(C(=O)c4ccc(Cl)c([N+](=O)[O-])c4)c3nc2c1 | 3 | 30 | 39 | -2 | 3 | 2 | / | /
COc1cc(N)ccc1Nc1c2ccccc2nc2ccccc12 | / | 8 | -37 | / | 24 | / | / | /
CNC(=O)c1ccc(NC(=O)C2CCN(c3ncnc4sc(C)c(C)c34)CC2)cc1 | 44* | 41 | 36 | 20 | 19 | 1 | -1 | 13
CCN1/C(=C/C(C)=O)Sc2ccc(OC)cc21 | -18 | 7 | 3 | 16 | 8 | -3 | / | /
COC(=O)c1c(-c2ccc(N(C)C)cc2)sc2ccc(OC)cc12 | 57* | 0 | -16 | 61* | 28 | 2 | 24* | 49*
Cc1ccc(NS(=O)(=O)c2ccc(C(=O)NCCN3CCOCC3)cc2)cc1 | 2 | 20 | 14 | 5 | 13 | -4 | / | /
O=C(Nc1ccc(S(=O)(=O)N2CCCC2)cc1)c1ccc(OCC2CCCO2)cc1 (stereo not drawn) | 38* | -16 | -5 | 22 | 24 | -1 | -2 | 17
Cc1cc(C)nc(/N=C(\N)Nc2ccc(-c3ccccc3)cc2)n1 | 56* | 25 | 47 | 8 | 29 | -7 | 4 | 35
CCc1cc(=O)[nH]c(SCC(=O)NCC2CCCO2)n1 (stereo not drawn) | 20 | 11 | -42 | 6 | -25 | 0 | / | /
Nc1ccc2nc(SCC(=O)N3CCN(c4ccccc4)CC3)sc2c1 | 55* | 11 | 25 | 3 | 32 | 0 | -10 | 29

Assay outcomes: PubChem BioAssay, The Scripps Research Institute Molecular Screening Center
